# Test results from PubChem BioAssay AID743395 (Broad Institute, 2014).
# Among all 1,200 compounds or so, about 480 (40%) were called active. The rule behind the calls is not given here. So high a share suggests a set chosen from earlier hits. The list is a sample of the results. Measured potencies and affinities stand elsewhere.
# Test: HepG2 cell cytotoxicity, dose response, cytotoxicity control, CellTiter-Glo luminescence, cherry-pick, set 2 (AID 743395);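 note: 0% = neutral control wells and -100% = positive control wells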
# Conditions: HepG2 viability, CellTiter-Glo ATP luminescence, 72 h; series mostly up to 26 µM; activity change, negative = cytotoxicity: at the top concentration
row,Structure (SMILES),"activity change, negative = cytotoxicity"
1,C[C@H](CO)N1C[C@H](C)[C@H](CN(C)C(=O)c2ccc3c(c2)OCO3)Oc2cc(C#Cc3ccccc3F)ccc2S1(=O)=O,62.9% (inactive)
2,COc1ccc(C)cc1NC(=O)C(OC(=O)c1ccc(Cl)c(S(=O)(=O)N(C)c2ccccc2)c1)c1ccccc1 (configuration not stated),6.28% (inactive)
3,O=c1c(O)c(-c2cccs2)oc2ccc(Cl)cc12,-32.4% (inactive)
4,CC(C)Oc1ccc(S(=O)(=O)N2CCOCC2)cc1NC(=O)CCCSc1ccccc1,7.1% (inactive)
5,O=C(NCCCN1CCCC1=O)c1cc(S(=O)(=O)N2CCOCC2)c(Cl)cc1Cl,1.04% (inactive)
6,c1ccc2c(c1)N1CCCN=C1N2CCN1CCCCC1,-12.9% (inactive)
7,COc1ccc(NC(=O)N(C)C[C@@H]2Oc3cc(C#CCC(C)C)ccc3S(=O)(=O)N([C@H](C)CO)C[C@@H]2C)cc1,7.43% (inactive)
8,Cc1ccc(S(=O)(=O)N2CCOCC2)cc1NC(=O)CSc1nnc(COc2ccccc2F)n1N,-0.298% (inactive)
9,O=C(NCC(c1cccs1)N1CCOCC1)c1ccc(OCc2ccccc2)cc1 (configuration not stated),12.2% (inactive)
10,CCOC(=O)[C@H](CCc1ccccc1)N[C@@H](C)C(=O)N1[C@H](C(=O)O)C[C@@H]2CCC[C@@H]21,-17.6% (inactive)
11,CCOc1ccc(NS(=O)(=O)c2cc(NC(=O)CCNC(=O)c3ccco3)ccc2OC)cc1,-23.6% (inactive)
12,CC(=O)OCC(=O)NCCCOc1cccc(CN2CCCCC2)c1,-9.23% (inactive)
13,Cc1c(C)c2c(OCC(=O)N3CCC(O)CC3)cc3c(c2oc1=O)CCC(C)(C)O3,-0.002% (inactive)
14,CCOc1ccc(C(=O)N[C@H](C(=O)Nc2cccc(S(=O)(=O)N3CCCCC3)c2)C(C)C)cc1,34.1% (inactive)
15,CN(Cc1cccs1)C(=O)c1cccc(S(=O)(=O)N2CCCCCC2)c1,-15.8% (inactive)
16,COC(CNC(=O)[C@H](Cc1ccccc1)N1Cc2ccccc2C1=O)OC,1.08% (inactive)
17,CC(C(=O)O)N(C(=O)c1ccccc1)c1ccc(F)cc1 (configuration not stated),-6.57% (inactive)
18,O=C(NCCC1CCCCN1S(=O)(=O)c1cccs1)C(=O)Nc1ccc(F)cc1F (configuration not stated),-11.5% (inactive)
19,COc1ccc(NC(=O)C2CCCN2C(=O)Nc2cccc(F)c2)cc1 (configuration not stated),-4.96% (inactive)
20,Cc1ccc(OCC(=O)Nc2ccc(CN3CCCCC3)cc2)c(C)c1,-4.73% (inactive)
21,N#CC(C#N)=C1C=C2C=C(N3CCOCC3)CCC2CC1 (configuration not stated),-4.57% (inactive)
22,CCN(CC)C1=CC2=CC(=C(C#N)C#N)CCC2CC1 (configuration not stated),2.84% (inactive)

row,Structure (SMILES),"activity change, negative = cytotoxicity"
1,CC12CCC3c4ccc(O)cc4CCC3C1CCC2=O (configuration not stated),-5.95% (inactive)
2,C#C[C@]1(O)CC[C@H]2[C@@H]3CCc4cc(OC)ccc4[C@H]3CC[C@@]21C,-1.22% (inactive)
3,COc1cccc(C#Cc2ccc3c(c2)O[C@@H](CN(C)C(=O)c2ccccn2)[C@H](C)CN([C@@H](C)CO)S3(=O)=O)c1,11.2% (inactive)
4,O=C(O)COC(=O)Cc1ccccc1Nc1c(Cl)cccc1Cl,-6.65% (inactive)
5,Cc1ccc(C(=O)Nc2cccc(C(F)(F)F)c2)cc1Nc1cnccn1,2.75% (inactive)
6,CC(=O)c1cc(NC(=O)c2cccc(C(F)(F)F)c2)c(=O)oc1C,1.46% (inactive)
7,COCCNc1nc(Nc2ccc(C)cc2C)c2sccc2n1,-3.94% (inactive)
8,Cn1cccc1C(=O)OCC(=O)NCc1ccc2c(c1)OCO2,-11.8% (inactive)
9,CC(C)(C)C(=O)Nc1ccc(S(=O)(=O)NC2=NCCCCC2)cc1,-0.044% (inactive)
10,CC(=O)NS(=O)(=O)c1ccc(NC(=O)CSc2ccc(Cl)cc2)cc1,-2% (inactive)
11,Cc1ccc(S(=O)(=O)Nc2cc(C)cc(CCNC=O)c2C)cc1,4.38% (inactive)
12,Cc1cc(O)cc2c1C1CCC3(C)C(=O)CCC3C1C=C2 (configuration not stated),8.57% (inactive)
13,COc1ccc(-c2oc3ccc(-c4cc(OC)c(OC)c(OC)c4)cc3c2C#Cc2ccccn2)cc1,-5.9% (inactive)
14,COc1ccc(CCn2c(NN=C(C)C)nc3c2c(=O)[nH]c(=O)n3C)cc1,-1.37% (inactive)
15,CCCCNC(=O)CSc1nc2ccc(C)cc2[nH]1,4.44% (inactive)
16,COC(=O)c1ccc(C(=O)NC2CCCc3c2cnn3-c2cc(F)cc(F)c2)nc1 (configuration not stated),-22.1% (inactive)
17,COC(=O)C1=CN(c2ccc3c(c2)OCO3)C(N)=C(C#N)C1c1cccc(F)c1 (configuration not stated),-9.02% (inactive)
18,COc1cccc(NC(=O)c2cnc(SCC(=O)NCc3ccc4c(c3)OCO4)n(C)c2=O)c1,-13.8% (inactive)
19,OC[C@@H]1[C@@H](c2ccc(C#CC3(O)CCCC3)cc2)[C@H]2CN(Cc3ccccc3F)CCCCN12,-24.4% (inactive)
20,O=C(Nc1ccccc1)N1C[C@H]2[C@@H](c3ccccc31)[C@H](CO)N2C(=O)c1ccccn1,-1.86% (inactive)
21,C/C=C/c1ccc([C@@H]2[C@H](CO)N3CCCCN(S(=O)(=O)c4ccccc4)C[C@@H]23)cc1,9.51% (inactive)
22,O=C(Nc1ccc(F)cc1)N1CCCCN2[C@H](C1)[C@H](c1ccc(-c3cccc(F)c3)cc1)[C@@H]2CO,-14.1% (inactive)

row,Structure (SMILES),"activity change, negative = cytotoxicity"
1,CCOc1ccc(NC(=O)CN(c2ccc([N+](=O)[O-])cc2)S(=O)(=O)c2ccccc2)cc1,-26% (inactive)
2,Cc1ccc(NC(=O)Cc2nc(-c3c[nH]c(C(=O)N4CCCC4)c3)cs2)c(C)c1,-12.1% (inactive)
3,COc1ccc(C#Cc2ccc([C@H]3[C@H]4CN(C(=O)c5ccncc5)CCCCN4[C@H]3CO)cc2)cc1,-22.7% (inactive)
4,OC[C@H]1[C@H](c2ccc(C#CC3(O)CCCC3)cc2)[C@H]2CN(Cc3ccccc3F)CCCCN21,-17.8% (inactive)
5,O=S(=O)(Cc1ccccc1)N1CCCCN2[C@H](C1)[C@@H](c1ccc(C#Cc3ccccc3)cc1)[C@@H]2CO,-21.4% (inactive)
6,C[C@]12C=CC(=O)C=C1CC[C@@H]1C2[C@@H](O)C[C@@]2(C)C1CC[C@]2(O)C(=O)COC(=O)CCC(=O)O (some centres not stated),-0.286% (inactive)
7,Nc1nn(-c2ccccc2)c(N)c1N=Nc1cccc(F)c1,-13.9% (inactive)
8,CCN(C(=O)COc1ccc2ccc(=O)oc2c1)C1CCCCC1,-7.77% (inactive)
9,CC(C)Nc1nc(Nc2ccc(Cl)cc2F)c2sccc2n1,-18% (inactive)
10,COc1cc(C(=O)N2CCC(C(N)=O)CC2)ccc1OCc1c(C)noc1C,-3.78% (inactive)
11,Cc1noc(C)c1COc1ccc(C(=O)N2CCN(S(=O)(=O)c3ccc(F)cc3)CC2)cc1,-4.3% (inactive)
12,CCOC(=O)c1c(NC(=O)CN2C(=O)NC3(CCC(C)CC3)C2=O)sc(C)c1CC (configuration not stated),3.65% (inactive)
13,CC(Oc1ccccc1Cl)C(=O)Nc1ccc(S(=O)(=O)Nc2nccs2)cc1 (configuration not stated),-13.9% (inactive)
14,CCCCCCCCCC(=O)OCC(O)CO (configuration not stated),3.56% (inactive)
15,O=C(CSc1nnc(Cn2c(=O)sc3ccccc32)n1-c1ccccc1)NCc1ccco1,-0.55% (inactive)
16,Cc1cccc(COc2ccccc2C(=O)NC2CCC(O)CC2)c1 (configuration not stated),-4.57% (inactive)
17,Cc1csc2sc(-c3ccnc(SCC(=O)NCc4ccccc4)n3)c(C)c12,-12.3% (inactive)
18,CC(C)C#Cc1ccc([C@@H]2[C@@H](CO)N3C(=O)CN(S(=O)(=O)c4ccccc4)C[C@@H]23)cc1,-4.65% (inactive)
19,CCC(=O)N1[C@H](CN(CC)C(C)=O)[C@@H](c2ccc(-c3ccccc3)cc2)[C@@H]1CO,1.41% [at 23.5 µM] (inactive)
20,CN(C[C@@H]1N[C@H](CO)[C@H]1c1ccccc1)C(=O)c1ccccn1,1.53% (inactive)
21,CNC(=O)CC1C(=O)N(c2ccc(F)cc2)C(=S)N1NC(=O)c1ccc(Cl)cc1 (configuration not stated),-23.1% (inactive)
22,C[C@H]1CCCCO[C@@H](CN(C)C(=O)Nc2ccc(C(F)(F)F)cc2)[C@@H](C)CN([C@@H](C)CO)C(=O)c2cc(NC(=O)Nc3ccc(F)cc3)ccc2O1,14.7% (inactive)

row,Structure (SMILES),"activity change, negative = cytotoxicity"
1,C[C@H](CO)N1C[C@H](C)[C@@H](CN(C)C(=O)Nc2ccc(C(F)(F)F)cc2)OCCCC[C@H](C)Oc2ccc(NC(=O)Nc3ccc(F)cc3)cc2C1=O,-21% (inactive)
2,C[C@H]1CCCCO[C@H](CN(C)C(=O)Nc2ccc(C(F)(F)F)cc2)[C@@H](C)CN([C@@H](C)CO)C(=O)c2cc(NC(=O)Nc3ccc(F)cc3)ccc2O1,-0.6% (inactive)
3,C[C@@H]1CN([C@@H](C)CO)C(=O)c2cccc(NC(=O)NC3CCCCC3)c2O[C@@H]1CN(C)Cc1ccc(Cl)c(Cl)c1,5.25% (inactive)
4,C[C@H]1CCCCO[C@@H](CN(C)C(=O)Nc2ccc(C(F)(F)F)cc2)[C@@H](C)CN([C@@H](C)CO)C(=O)c2cc(NC(=O)Nc3ccc4c(c3)OCO4)ccc2O1,-1.27% (inactive)
5,C[C@H]1CCCCO[C@@H](CN(C)C(=O)C2CCCCC2)[C@@H](C)CN([C@@H](C)CO)C(=O)c2cc(NC(=O)Nc3ccc(C(F)(F)F)cc3)ccc2O1,-1.26% [at 23.5 µM] (inactive)
6,C[C@H]1CN([C@@H](C)CO)S(=O)(=O)c2ccc(/C=C/c3ccccc3)cc2O[C@@H]1CN(C)C(=O)Nc1ccc(F)cc1,-1.73% (inactive)
7,Cn1cnc2nc[nH]c2c1=S,1.09% (inactive)
8,Cc1ccc(NC(=O)COc2ccc(Br)cc2CO)cc1S(=O)(=O)N1CCOCC1,5.44% (inactive)
9,CCc1nc(C)cn1S(=O)(=O)c1ccc2c(c1)OCCO2,23% (inactive)
10,CCCCC(=NCCc1c(C)[nH]c2ccccc12)C1=C(O)CC(c2ccccc2)CC1=O (configuration not stated),-16.5% (inactive)
11,COC(=O)c1[nH]c2c(c1C)C(=O)CC(c1cccc(OC)c1)C2 (configuration not stated),-9.76% (inactive)
12,O=C(Cc1ccccn1)NCC[C@H]1CC[C@@H](NC(=O)Nc2ccc(C(F)(F)F)cc2)[C@@H](CO)O1,8.05% (inactive)
13,Cc1ccc(S(=O)(=O)N(Cc2cc3ccccc3[nH]c2=O)c2cccc(C)c2)cc1,1.26% (inactive)
14,C=CC(C)(C)c1[nH]cnc1/C=C1\NC(=O)C(C(C)C)NC1=O (configuration not stated),-24.7% (inactive)
15,O=C(Cc1ccc(Cl)cc1)OCC(=O)c1ccc[nH]1,-6.25% (inactive)
16,Cc1ccc(CN(C)CC(=O)Nc2cccc([N+](=O)[O-])c2)o1,-15.2% (inactive)
17,CCCCN(C(=O)c1cc(S(=O)(=O)N2CCCCC2)ccc1Cl)c1c(N)n(CC(C)C)c(=O)[nH]c1=O,-14.3% (inactive)
18,O=C(C[C@H]1CC[C@@H]2[C@H](COC[C@@H](O)CN2S(=O)(=O)c2ccccc2)O1)Nc1ccc(-c2ccccc2)cc1,-22.6% (inactive)
19,CN1C(=O)c2cc(NC(=O)Cc3ccccc3)ccc2OC[C@@H]2O[C@H](CC(=O)NCc3ccc(Cl)cc3)CC[C@H]21,-16% (inactive)
20,COc1ccc(NC(=O)CSc2nnc(Cc3cccs3)n2C)cc1,-0.153% (inactive)
21,CCCCn1cnc2c(c(CC#N)nn2-c2ccccc2)c1=N,0.565% (inactive)
